Drawing on PubChem BioAssay (EPA / NIEHS), this text covers outcome and AC50 for 40 compounds.

For orientation: AC50 means the midpoint of the concentration-response curve, whichever way the signal moves.

Molecules are shown by their SMILES. Active and inactive are the calls of the source. The calls were made as follows: active = hit-call score of the fitted dose curve at least 0.9, where 1 is the maximum; inactive = score below 0.9.

The target in the assay is CCAAT/enhancer-binding protein beta (Homo sapiens) (UniProt P17676). Description: ATG_C_EBP_CIS: Attagene CIS-FACTORIAL HepG2 Assay for human CCAAT/Enhancer Binding Protein (C/EBP) beta (AID 2282927). To be noted: HepG2 Attagene cis-factorial transcription factor reporter; actives raise or lower the signal. The procedure: ATG_CIS is a cell-based, multiplexed-readout assay that uses HepG2, a human liver cell line, with measurements taken at 24 hours after chemical dosing in a 24-well plate.ATG_C_EBP_CIS is one of 52 assay component(s) measured or calculated from the ATG_CIS assay. It is designed to make measurements of mRNA induction, a form of inducible reporter, as detected with fluorescence intensity signals by Reverse transcription polymerase chain reaction (RT-PCR) and Capillary electrophoresis technology.Data from the assay component ATG_C_EBP_CIS was analyzed into 1 assay endpoint. This assay endpoint, ATG_C_EBP_CIS, was analyzed with bidirectional fitting relative to DMSO as the negative control and baseline of activity. Using a type of inducible reporter, measures of mRNA for gain or loss-of-signal activity can be used to understand the reporter gene at the transcription factor-level as they relate to the gene CEBPB. Furthermore, this assay endpoint can be referred to as a primary readout, because this assay has produced multiple assay endpoints where this one serves a reporter gene function. To generalize the intended target to other relatable targets, this assay endpoint is annotated to the dna binding intended target family, where the subfamily is basic leucine zipper.
Chain of CCAAT/enhancer-binding protein beta (Homo sapiens) (P17676 whole entry, looked up): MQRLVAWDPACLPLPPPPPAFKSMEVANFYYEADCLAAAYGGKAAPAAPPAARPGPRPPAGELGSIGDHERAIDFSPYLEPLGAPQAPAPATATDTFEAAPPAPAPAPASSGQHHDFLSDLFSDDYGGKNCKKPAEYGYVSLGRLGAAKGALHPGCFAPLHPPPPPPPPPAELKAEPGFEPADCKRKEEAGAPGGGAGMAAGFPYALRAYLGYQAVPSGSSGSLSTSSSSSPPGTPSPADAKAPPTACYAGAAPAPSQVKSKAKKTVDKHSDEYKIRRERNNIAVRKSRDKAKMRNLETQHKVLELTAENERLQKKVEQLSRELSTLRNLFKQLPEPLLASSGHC
Human liver HepG2 cells are transiently transfected with multiple reporter transcription units (MRTUs) in 6-well plates using FuGene 6 reagent (Roche; 3 ml FuGene/1 mg DNA). The MRTU constructs are regulated by a cis-regulating element (promoter). […] A major difference between the CIS and TRANS system is that in CIS activities of endogenous TFs are measured, whereas the TRANS assay evaluates changes in activities of exogenous, chimeric NR-Gal4 proteins. […] At the end of 24 hour incubation, total RNA was isolated using TriZol reagent (Invitrogen). The isolated RNA is then reverse-transcribed using oligo(dT) primer and Mo-MLV reverse transcriptase (Invitrogen) with DNAse I (Ambion) treatment for 30 min. The one-tenth of the produced cDNA was amplified by PCR using Taq DNA polymerase (Invitrogen) and two reporter sequence-specific primers. The PCR products were fluorescently labeled by primer extension with 6-arboxyfluorescein (6-FAM) 5'-labeled reporter sequence-specific primer (2 min at 95 C, 20 s at 68 C and 10 min at 72 C) and these products were digested with 5U of HpaI (New England Biolabs) for 2h at 37 C. The fragments were purified using Qiaquick PCR columns (Qiagen), analyzed on an ABI 3130xL genetic analyzer (Applied Biosystems) with peak positions identified by using a set of X-rhodamine (ROX)-labeled MapMarker1000 molecular weight standards (BioVentures). The raw capillary electrophoresis data was processed using Attagraph software (Attagene).
With `Cc1ncc([C@@H](CCCCCCc2ccc3c(n2)NCCC3)CC(=O)O)cn1`, the outcome was inactive.

Regarding `CCn1nc(C)c2c1C(=O)NCC(c1ccc(O)cc1)=N2`, the outcome was inactive.

In the case of `CCOC(N)=O`, the outcome was inactive.

Take `Cc1cccc(O)c1C`: the result was inactive.

In the case of `CCCCCCCCCC`, the result was inactive.

For `CCc1cccc(CC)c1N`, the result was inactive.

As to `O=S1(=O)CCCO1`, the result was inactive.

Regarding `CCCCCCOC(=O)CC(CC(=O)OCCCCCC)(OC(=O)CCC)C(=O)OCCCCCC`, the outcome was inactive.

As for `COc1cc(C(C)C)c2c(c1)S(=O)(=O)N(COc1cc(=O)n3cccc(OCCN4CCCCC4)c3n1)C2=O`, the half-maximal activity concentration (AC50) is 3.74 µM (active).

With `CCOc1ccc2[nH]cc(C(=O)NCc3ccccc3)c(=O)c2n1`, the outcome was inactive.

Take `O=C(NO)C1(NS(=O)(=O)c2ccc(Oc3ccc(F)cc3)cc2)CCOCC1`: the result was inactive.

`COCc1nnc(-c2ccc[n+]([O-])c2)n1-c1c(Cl)c(Cl)cc2[nH]c(=O)c(=O)[nH]c12`: the outcome was inactive.

With `c1ccc2ncccc2c1`, the outcome was inactive.

As to `CCCc1ccccc1`, the outcome was inactive.

On to `CCCCN1C(=O)[C@@H]([C@H](O)C2CCCCC2)NC(=O)C12CCN(Cc1ccc(Oc3ccc(C(=O)O)cc3)cc1)CC2`, for which the AC50 is 32.9 µM (active).

Regarding `FC(F)(F)COC(OCC(F)(F)F)OCC(F)(F)F`, the outcome was inactive.

In the case of `CC(C)C(=O)Nc1ccc([N+](=O)[O-])c(C(F)(F)F)c1`, the outcome was inactive.

With `CCCCCCCC1CCC(=O)O1` (stereo not given), the outcome was inactive.

For `C=CCc1cc(S(=O)(=O)c2ccc(O)c(CC=C)c2)ccc1O`, the outcome was inactive.

On to `c1ccc(C(O[C@@H]2CCCN(CCc3ccc4c(c3)OCO4)C2)c2ccccc2)cc1`, for which the outcome was inactive.

`O=C(O)c1cccc(C(=O)O)c1`: the outcome was inactive.

On to `FC(F)=C(F)C(F)(F)C(F)(F)C(F)(F)C(F)(F)C(F)(F)C(F)(F)F`, for which the outcome was inactive.

Take `CCCOc1ccc(S(=O)(=O)N2CCN(CC)CC2)cc1-c1nc2c(CC)n(Cc3ccccn3)nc2c(=O)[nH]1`: the result was inactive.

Regarding `C=CN1CCCC1=O`, the result was inactive.

`CCCCCCCCCCCCCCO`: the AC50 is 74.3 µM (active).

Regarding `NC(=O)NN=Cc1ccc([N+](=O)[O-])o1`, the outcome was inactive.

As for `Cc1nc(-c2ccccn2)ncc1C(=O)Nn1cc(C)c2cc(F)ccc21`, the outcome was inactive.

Consider `Cn1c(=O)c2[nH]cnc2n(C)c1=O`, for which the result was inactive.

Turning to `OCc1c[nH]c2ccccc12`, the outcome was inactive.

Consider `OCc1ccccc1`, for which the result was inactive.

Turning to `O=S(=O)(O)CCC(F)(F)C(F)(F)C(F)(F)C(F)(F)C(F)(F)C(F)(F)F`, the result was inactive.

As to `C[C@@H](Oc1ccc(CNC(=O)c2cccnc2Oc2ccc3c(c2)OCO3)c(F)c1)C(=O)O`, the result was inactive.

Consider `NNC(=O)c1ccncc1`, for which the outcome was inactive.

`FC(F)C(F)(F)COCC1CO1` (stereo not given): the result was inactive.

In the case of `OCCOCCOCCO`, the outcome was inactive.

As to `C[C@]12C=CC(=O)C=C1CC[C@H]1[C@@H]3C[C@@H](O)[C@](O)(C(=O)CO)[C@@]3(C)C[C@H](O)[C@@]12F`, the result was inactive.

On to `CC(C)CC(C)O` (stereo not given), for which the outcome was inactive.

As for `OCCNCCO`, the outcome was inactive.

For `NCC(F)(F)C(F)(F)C(F)(F)C(F)(F)F`, the result was inactive.

For `OC[C@H]1O[C@@H]2O[C@H]3[C@H](O)[C@@H](O)[C@@H](O[C@H]4[C@H](O)[C@@H](O)[C@@H](O[C@H]5[C@H](O)[C@@H](O)[C@@H](O[C@H]6[C@H](O)[C@@H](O)[C@@H](O[C@H]7[C@H](O)[C@@H](O)[C@@H](O[C@H]1[C@H](O)[C@H]2O)O[C@@H]7CO)O[C@@H]6CO)O[C@@H]5CO)O[C@@H]4CO)O[C@@H]3CO`, the outcome was inactive.
